Several values for one entry are separate records, joined by “and”; a condition that tells them apart may be missing. Equal entries are not always repeated. The panel holds about 83,000 compounds, 20% with a hit somewhere; the sample as a whole holds those more often.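 The endpoint reported here, percent growth, reads 100 for growth as untreated, 0 for no net growth and -100 for all cells dead.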 Values without a mark were called inactive. Activity calls are given as the source filed them. Rule for the calls: active = growth percent below 10; inactive = the rest.
Test system: MDA-MB-468 breast
Experiment: NCI-60 one-dose screen, 48 h (100 = growth as untreated, 0 = no growth, -100 = all killed)
Details: 10 µM unless noted

SMILES | growth
C/C(=C\CCc1ccsc1)CC/C=C(\C)CCCN1CCN(CCO)CC1 | 7.83% (active)
COc1ccc(C2CC(c3cccc(OCCCCOc4cccc(C5=NN(C(C)=O)C(c6ccc(OC)cc6)C5)c4)c3)=NN2C(C)=O)cc1 (stereo not given) | 23.7%
CCOC(=O)C1=CSC2=NC3=C(CCC/C3=C\c3ccc(Cl)cc3)C(c3ccc(Cl)cc3)N12 (stereo not given) | 84.9%
c1ccc2c(c1)CN(CCCN1CCOCC1)C2 | 89.7%
CC[N+](CCCCCCCCCC[N+](CC)(c1ccccn1)c1ccccn1)(c1ccccn1)c1ccccn1 | -1.91% (active)
COc1ccc(-c2ccc(-c3ccc(C(=N)N)nc3)s2)cc1Cl | -51.8% (active)
OCCn1cc(-c2nc(-c3c[nH]c4ncccc34)cs2)c2ccccc21 | 4.37% (active)
CC[C@]12C=CCN3CC[C@@]4(c5cc([C@H]6CCC(=O)N6)c(OC)cc5N(C)[C@H]4[C@@](O)(C(=O)OC)[C@@H]1OC(C)=O)[C@@H]32 | 110% [2.5 µM]
CC1CCCc2sc3nc(NNC(=O)c4cnccn4)n(-c4ccccc4)c(=O)c3c21 (stereo not given) | -31.8% (active) and -42.9% (active)
Cn1[nH]cc(/C=N/C(N)=O)c1=O | 119%
O=c1nc(NO)[nH]c(=O)n1Cc1ccccc1 | 107%
C=C(C)[C@@H]1CC[C@]2(C)[C@H](C(=O)C=C3[C@@H]4C[C@](C)(C(=O)N5CCN(C)CC5)CC[C@]4(C)CC[C@]32C)[C@@]1(C)CCC#N | -76.5% [100 µM] (active)
Cc1ccnc(Nc2ccc([N+](=O)[O-])c(NCCN3CCOCC3)n2)c1 | 26.3%
COc1ccc(N2C(=O)C(Oc3ccccc3)C2c2ccc(C)cc2)cc1 (stereo not given) | 122%
CC(N)C(Cc1ccc(Cl)cc1)c1ccc(Cl)cc1 (stereo not given) | 41.6%
CCOC(=O)/C=C/C(=O)[C@H](CC(C)C)NC(=O)[C@H](Cc1ccccc1)NC(=O)OCc1ccccc1 | -21.5% (active)
CCCCCCCCOC(=O)C(C)OC(=O)OCCOCCOC(=O)OC(C)C(=O)OCCCCCCCC (stereo not given) | 98.6%
Clc1ccc(/C=N\N2CCCCCC2)cc1 | 106% and 122%
CN(C)C/C=C/C(=O)Nc1cc2c(Nc3ccc(F)c(Cl)c3F)ncnc2cc1OCCOC(F)F | -40.8% (active)
CCOC(=O)c1c(NC(=O)CSc2n[nH]c3nc4ccccc4n23)sc(CC)c1C | 68.6%

SMILES | growth
CCCCCCCCCCOC(C)=O | 110%
Cn1cc(-c2csc(-c3cn(C)c4ncccc34)n2)c2cc(Br)cnc21 | -28.4% (active)
C1=C\COCc2cc(ccc2OCCN2CCCC2)Nc2nccc(n2)-c2cccc(c2)COC/1 | -53.7% (active)
CCOC(=O)C1=C(c2ccccc2)N=C2SC=C(c3ccc(Cl)cc3)N2C1c1ccc(Cl)cc1 (stereo not given) | 41.3%
CN(C)c1oc(C2OC2c2ccccc2)nc1C#N (stereo not given) | 90.3%
O=C(CN1C(=O)/C(=C/c2ccco2)SC1=S)NCCc1c[nH]c2ccc(F)cc12 | 105%
O=C(NCCNc1cc(-c2cn(-c3ccccc3)nc2-c2cccc(O)c2)ccn1)Nc1ccc(Cl)c(C(F)(F)F)c1 | 17.5%
Cc1ccc2c(c1)c(Sc1ccc(C(=O)NO)cc1)c1n2CN(C)CC1 | -19.3% (active)
COc1ccc(C(CC(=O)c2ccc3c(c2)OCO3)C(=O)O)cc1OC (stereo not given) | 114% and 103%
O=C(CCN1CCCCC1)c1ccc2ccccc2c1 | 92.1%
N=c1sc(Cc2cc(Cl)ccc2Cl)cn1CC(=O)c1ccccc1 | 61.3%
COC1(OC)C2(Cl)C=C(c3ccccc3)C1(Cl)C(Cl)=C2Cl (stereo not given) | 108%
COc1cc(-c2cc3ncccc3c3nc(OCCN(C)C)c4cccnc4c23)cc(OC)c1OC | -6.09% (active)
Clc1ccc2c(c1)c(-c1ccccc1)nc1nncn12 | 110%
CCN(CC)CCNc1ccc(C)c2sc3ccccc3c(=O)c12 (tested in a mixture with another compound) | 11.8% and 16.9%
O=[N+]([O-])c1ccccc1Sc1ccccc1[N+](=O)[O-] | 92.1%
Oc1c(N=Nc2nn[nH]n2)ccc2ccccc12 | 85.3%
CCCCCCCCCCCCCCCC[N+]1(C)CCCC1c1cccnc1 (stereo not given) | -15.8% (active)
COc1ccc(/C=C2\COc3ccc(O)c(O)c3C2=O)c(OC)c1OC | 7.7% (active)
N#C/C(=C\c1ccc(-c2cccc(C(F)(F)F)c2)o1)c1ccccc1 | 23.4%

Source: PubChem BioAssay (NCI)
